Screening results (PubChem)
RORg inh – ROR gamma (mouse) transcription inhibition; P51450; Drosophila S2 Gal4-RORgamma UAS-luciferase reporter, 20 h; Potency, µM (series often up to 53.6 µM), for the others: at the top dose activity change, negative = inhibition, most hits filed as inhibitors; hit rate 5.4% among 310,000; AID 2551; further: potency means the concentration at half of the fitted maximal effect; nearly all actives have a fitted effect of over 60% in size
Target sequence (P51450 whole entry, looked up, the tested form may be a part): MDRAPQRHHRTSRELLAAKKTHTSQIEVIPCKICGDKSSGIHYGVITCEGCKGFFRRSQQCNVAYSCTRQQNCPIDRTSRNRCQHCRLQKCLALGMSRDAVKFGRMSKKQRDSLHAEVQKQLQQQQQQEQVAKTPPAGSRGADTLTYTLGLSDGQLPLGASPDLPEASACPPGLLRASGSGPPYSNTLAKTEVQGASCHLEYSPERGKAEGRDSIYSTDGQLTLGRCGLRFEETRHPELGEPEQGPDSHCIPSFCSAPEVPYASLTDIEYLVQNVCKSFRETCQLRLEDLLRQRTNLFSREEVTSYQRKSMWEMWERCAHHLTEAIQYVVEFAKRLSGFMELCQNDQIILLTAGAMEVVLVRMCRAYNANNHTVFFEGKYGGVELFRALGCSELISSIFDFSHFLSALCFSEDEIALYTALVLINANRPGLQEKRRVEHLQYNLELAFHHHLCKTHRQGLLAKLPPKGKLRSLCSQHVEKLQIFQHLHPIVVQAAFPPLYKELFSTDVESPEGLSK
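Drosophila S2 cells stably expressing Gal4-DBD/mouse RORγ fusion under metallothionein promoter plus UAS-luciferase; compound 1 h, then 700 uM CuSO4 induction for 20 h at ambient temperature; inhibition read as reduced luminescence.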
DT40 TDP1 no CPT – qHTS for Inhibitors of human tyrosyl-DNA phosphodiesterase 1 (TDP1): qHTS in cells in absence of CPT. DT40 Tdp1-/- hTDP1 cells, no CPT, ATP luminescence, 48 h. hit rate 15% among 420,000. Potency, µM (series often up to 46.2 µM), inactives show at the highest dose activity change, negative = growth inhibition, most hits filed as inhibitors; further: potency means the concentration at half of the fitted maximal effect; nearly all actives have a fitted effect of over 55% in size
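No-CPT arm: Tdp1-/-;hTDP1 DT40 cells (400/well) plus compounds, incubated ≥48 hr at 37 °C. Readout CellTiter-Glo luminescence.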
Gal4-VP16 FLuc – inhibits Gal4-VP16 luciferase reporter, ROR gamma counter-screen; Drosophila S2 Gal4-VP16 UAS-luciferase, luminescence, 20 h; Potency, µM (titrated, usually from 53.6 µM), without a hit: top-dose activity, negative = inhibition, actives largely listed as inhibitors; hit rate 3.5% among 310,000; AID 2546;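 further: Gal4-VP16 expression switched on by copper sulfate through the metallothionein promoter; potency means the concentration at half of the fitted maximal effect; nearly all actives have a fitted effect of over 50% in size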
IL1B secr inh – inflammasome signaling inhibition, IL-1 beta readout; hit rate 4.7% among 360,000; AID 743279; THP-1 LPS/ATP IL-1B secretion, AlphaLISA, 16 h; hits give low values; activity change, % at 57.5 µM; in the data active means activity change below about -50%; inconclusive means mostly about -30% to -49%
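Secreted IL-1B measured by AlphaLISA bead assay after 16 h compound exposure of THP-1 cells; compounds (final up to 57.5 uM) added 1 h before LPS (250 ng/mL) and ATP (1.25 mM) stimulation; lower signal means less secretion.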
TDP1 cell CPT – growth inhibition of DT40 Tdp1-/-;hTDP1 cells with camptothecin (screen for TDP1 inhibitors); chicken DT40 Tdp1-/-;hTDP1 cells + 20 nM CPT, ATP luminescence, 48 h; Potency, µM (titrated, usually from 46.2 µM), for inactives: top-dose activity change, negative = growth inhibition, actives largely listed as inhibitors; hit rate 12% among 420,000; AID 686979; further: potency means the concentration at half of the fitted maximal effect; nearly all actives have a fitted effect of over 55% in size
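Chicken DT40 Tdp1-/- cells stably complemented with human TDP1 were seeded at 400 cells/well in medium containing 20 nM camptothecin, exposed to pin-transferred compounds, and grown at 37 °C for at least 48 hr. Viability was read as ATP luminescence.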
ELG1 repair inh – ELG1-dependent DNA repair inhibition; HEK293T ELG1-luciferase reporter, luminescence, 16 h; DNA damage induced by 5-fluorouridine; Potency, µM (doses to about 46.1 µM), inactives show top-dose activity change, negative = inhibition, actives largely listed as inhibitors; hit rate 2.3% among 330,000; further: potency means the concentration at half of the fitted maximal effect; nearly all actives have a fitted effect of over 55% in size
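Cells (2,000 per well) received 5-fluorouridine plus test compound or DMSO and were incubated 16 hr at 37 °C, 5% CO2. Luciferase activity was read by luminescence 30 min after ONE-Glo addition; signal suppression marked inhibition of damage-induced ELG1 function.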
The depositor's hits bear a star; ? = inconclusive; . = no result shown; [ ] = another dose, or the depositor's remark. A selection: hits, their analogues and other compounds. The true share with any hit is near 21%. Unless noted, the call rests on the fitted dose curve; in most records, active means well fitted curve in the direction sought with a large enough effect; inconclusive means small, poorly fitted or top-dose-only effect, or another doubt; inactive means no such curve, though single readings can be large; an effect the other way counts as inactive or inconclusive. On the % scale 0 is the no-effect control and ±100 the full control effect.

SMILES	RORg inh	DT40 TDP1 no CPT	Gal4-VP16 FLuc	IL1B secr inh	TDP1 cell CPT	ELG1 repair inh
CCCCc1nnc(SC(C)C(=O)Nc2nccs2)n1C (stereo not drawn)	-15%	3%	0%	9	15%	5%
Cc1nn(C)c2c1c(C(F)(F)F)cc(=O)n2CC(=O)NCCC(C)C	.	-24%	.	.	?	.
Cc1ccc(C(=O)c2cn(Cc3ccc(F)cc3)c3nc(C)ccc3c2=O)cc1	.	23µM*	.	.	16µM*	.
COc1cc(C(=O)NC2CCCc3c2cnn3-c2ccccc2F)cc(OC)c1OC (stereo not drawn)	-36%	2.9µM*	5µM*	-21	10µM*	?
COc1cc(NC(=O)c2cc(S(=O)(=O)N3CCC(C)CC3)cn2C)cc(OC)c1OC	.	-10%	.	.	2%	.
COCCCNC(=O)CCC(=O)N1Cc2ccccc2Oc2ncccc21	.	0%	.	.	-19%	.
Cn1c(=O)c2cc(NC(=O)NCc3ccc(F)cc3)ccc2n1Cc1cccc(C(F)(F)F)c1	.	15µM*	.	-1	21µM*	.
O=C(NCC1CCCO1)c1cc(-c2ccncc2)nc2ccccc12 (stereo not drawn)	.	?	.	-6	-10%	1%
COc1ccccc1CCC(=O)Oc1ccccc1C#N	-21%	-6%	3%	0	-3%	15%
CC(=O)c1ccc(Nc2nc(C(N)CCc3ccccc3)cs2)cc1 (stereo not drawn)	.	16µM*	.	?	?	.
Cc1ccnc(NC(=S)NC(=O)c2ccco2)c1	4.5µM*	-17%	?	24	18%	?
C=CCn1c(SCC(=O)Nc2sc(C)c(C)c2C(=O)OCC)nnc1-c1sc(N)nc1C	21%	?	5%	-3	?	5.8µM*
Cc1cccc2c1c1ccc3c(c1n2C)C(=O)C=CC3=O	27%	0.41µM*	-10%	10	0.46µM*	-25%
N#Cc1ccc(OCC(=O)Nc2nc(-c3cccnc3)cs2)cc1	.	-4%	.	53	-4%	13%
C[C@H](O)[C@@H]1C(=O)N2CCc3ccc(-c4cccc(F)c4)cc3[C@@H]2C[C@@H]1N(C)S(=O)(=O)c1ccccc1	.	?	.	-52*	?	.
NS(=O)(=O)c1ccc(N2N=C(c3ccc(Br)cc3)CC2c2ccc(F)cc2)cc1 (stereo not drawn)	?	?	?	-76*	?	?
CO[C@H]1COC(=O)[C@H](C)NC(=O)C/C=C\[C@@H](C)[C@@H](NS(=O)(=O)c2ccc(C)cc2)COC(=O)[C@H](OCc2ccccc2)/C=C\[C@@H]1C	-9%[10 µM]	.	1%[10 µM]	.	.	.
CCN(CC)S(=O)(=O)c1ccc(N=Nc2c(C)[nH]n(C(N)=S)c2=O)cc1	0.05µM*	-27%	0.013µM*	3	-24%	?
C=C1CC[C@@H]2O[C@@]2(C)CC[C@H]2[C@H]1CC2(C)C	12%	1%	-2%	.	3%	.
Cc1ccc(C(=O)Nc2cccc(C(F)(F)F)c2)cc1NC(=O)c1ccno1	-10%	12µM*	13%	?	?	-2%
Cc1ccc(OCc2cc(=O)n3cc(C)sc3n2)c(NC(=O)c2ccco2)c1	.	?	.	.	-4%	.
COC(=O)CCC[N+](C)(C)C	0%	-11%	-7%	.	-2%	.
COc1ccccc1NC(=O)CC(C)n1nc(C)cc1C (stereo not drawn)	.	-21%	.	.	2%	.
O=C(NC1CCS(=O)(=O)C1)/C(=C\c1ccc(F)cc1)NC(=O)c1ccccc1 (stereo not drawn)	21%	12%	15%	0	10%	11%
CCOc1ccc(C(=O)NCCc2csc(-c3ccc(C(F)(F)F)cc3)n2)cc1OCC	.	15µM*	.	.	?	.
SMILES	RORg inh	DT40 TDP1 no CPT	Gal4-VP16 FLuc	IL1B secr inh	TDP1 cell CPT	ELG1 repair inh
O=C(c1ccccc1Cl)N1N=C(c2ccc(Br)cc2)CC1c1nc2ccccc2[nH]1 (stereo not drawn)	?	16µM*	?	-67*	?	?
O=C(CN(c1cccc(C(F)(F)F)c1)S(=O)(=O)c1ccc(Cl)c([N+](=O)[O-])c1)NCc1ccccc1Cl	-13%	16µM*	?	-100*	16µM*	?
COc1ccc(F)cc1S(=O)(=O)Nc1ccc2c(c1)CCCN2C(=O)c1cccs1	.	18µM*	.	.	?	.
Cc1c(C)c(C)c(S(=O)(=O)Nc2ccc3[nH]c(=O)[nH]c3c2)c(C)c1C	35%	?	-2%	25	?	1%
Cc1ccc(S(=O)(=O)N/N=C/c2cccc(OC3CSC3)c2)cc1	41%	?	-4%	30	?	4%
CCOC(=O)c1cccc(NC(=O)CCc2c(C)nc3cc(-c4ccc(Cl)cc4)nn3c2C)c1	.	16µM*	.	.	21µM*	.
Cc1cccc(C(=O)NC(=S)Nc2ccc(S(=O)(=O)N(C)c3ccccc3)cc2)c1	11µM*	13µM*	?	24	?	?
Cc1cc2c(cn1)C(CCC#N)(CCC#N)c1ccccc1-2	-28%	-21%	0%	14	-25%	-9%
CCOc1ccc(S(=O)(=O)N2CCCCC2)c2ccccc12	?	21µM*	-5%	12	18µM*	6%
N#CC1=C(N)NC(=S)C(C(N)=O)C1c1ccccc1F (stereo not drawn)	?	?	?	?	?	-4%
COc1ccc(CCN2C(=O)c3[nH]nc(-c4ccccc4O)c3C2c2ccccc2)cc1OC (stereo not drawn)	-24%	21µM*	-28%	?	18µM*	13µM*
CC1Cc2ccccc2N1C(=S)NC(=O)c1cccc(Br)c1 (stereo not drawn)	1.1µM*	15µM*	0.79µM*	22	21µM*	6%
N#Cc1cc2c(OCC(O)CN3CCN(C(c4ccccc4)c4ccccc4)CC3)cccc2[nH]1 (stereo not drawn)	.	5.6µM*	.	.	8.9µM*	.
O=c1ccc2c(OCCCCOc3ccccc3)c3ccoc3cc2o1	22%	.	-16%	.	.	.
